In PubChem BioAssay:
Active and inactive are the calls of the source. Unless noted, how the calls were made is not given here.

Columns and labels:
[1] = resazurin metabolic signal in HepG2 cells – cell-based, resazurin fluorescence, 24 h, PK04 Diversity Set, profiling panel (AID 1172); details: HepG2 viability, higher = more signal; further: test concentration not given here
[2] = budding yeast growth changes without added modifier – OD600, strain BY4716, 24 h, basal condition, primary screen (AID 1173); details: S. cerevisiae BY4716 growth, OD600, 24 h; higher = more signal, called active from +8 up or from −8 down
[3] = viability profiling in MM1S myeloma cells – cell-based, resazurin fluorescence, basal, 24 h, PK04 Diversity Set, profiling panel (AID 1174); details: higher = more signal, called active from +8 up or from −8 down;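 further: MM1S multiple myeloma cell line; test concentration not given here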
[4] = target: Dihydroorotate dehydrogenase (quinone), mitochondrial (Plasmodium falciparum (isolate 3D7)) (UniProt Q08210); test: inhibition of P. falciparum DHODH – biochemical, C-terminal His tag, absorbance 600 nm, primary screen (AID 1175); details: PfDHODH enzyme, DCIP absorbance 600 nm; higher = more signal, called active from +8 up or from −8 down;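 further: recombinant parasite enzyme with a five histidine tag at its C terminus; test concentration not given here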
Dihydroorotate dehydrogenase (quinone), mitochondrial (Plasmodium falciparum (isolate 3D7)), sequence (Q08210 whole entry, looked up): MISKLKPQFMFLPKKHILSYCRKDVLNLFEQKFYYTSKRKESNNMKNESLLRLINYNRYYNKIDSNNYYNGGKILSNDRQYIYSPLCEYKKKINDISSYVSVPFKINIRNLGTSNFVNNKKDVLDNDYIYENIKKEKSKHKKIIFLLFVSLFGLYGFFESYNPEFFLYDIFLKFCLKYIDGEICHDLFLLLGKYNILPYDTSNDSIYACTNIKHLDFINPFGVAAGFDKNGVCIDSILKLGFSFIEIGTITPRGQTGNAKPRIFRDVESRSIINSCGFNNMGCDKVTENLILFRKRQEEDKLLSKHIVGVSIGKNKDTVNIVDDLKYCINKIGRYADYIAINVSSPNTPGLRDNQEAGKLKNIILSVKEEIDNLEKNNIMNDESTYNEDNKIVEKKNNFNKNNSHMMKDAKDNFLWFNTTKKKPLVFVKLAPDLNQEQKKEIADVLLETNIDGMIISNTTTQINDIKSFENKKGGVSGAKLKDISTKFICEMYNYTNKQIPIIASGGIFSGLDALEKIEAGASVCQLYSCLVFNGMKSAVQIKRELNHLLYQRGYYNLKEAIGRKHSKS

[5] = inhibition of PAO1 biofilm formation – strain PAO1, LB-PBS medium, absorbance 600 nm, primary screen (AID 1176); further: test concentration not given here; details: P. aeruginosa PAO1 growth/biofilm, A600, 12 h; higher = more signal
[6] = growth modulation of vineyard yeast isolate – strain RM11-1a, OD600, basal, 24 h, primary screen (AID 1177);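 further: cultures grown under basal conditions with no added stressor; test concentration not given here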; details: S. cerevisiae RM11-1a growth, OD600, 24 h; higher = more signal, called active from +8 up or from −8 down
[7] = growth of efflux-deficient E. coli DRC39 – strain DRC39, OD650, 24 h, E. coli filamentation inducers, primary screen (AID 1178);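 further: growth measured as culture turbidity by optical density at 650 nm; test concentration not given here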; details: E. coli DRC39 acrAB, higher = more signal, called active from +8 up or from −8 down
[8] = growth of efflux-deficient E. coli DRC39 – strain DRC39, OD650, 48 h, E. coli filamentation inducers, primary screen (AID 1179);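 further: screen aims at cell division blockers that make cells filament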; details: E. coli DRC39 delta-acrAB growth, higher = more signal, called active from +8 up or from −8 down
[9] = viability profiling in RPMI8226 myeloma cells – cell-based, resazurin fluorescence, basal, 24 h, PK04 Diversity Set, profiling panel (AID 1180); details: higher = more signal;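 further: RPMI8826 multiple myeloma cell line at 5000 cells per well; test concentration not given here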
[10] = target: E3 ubiquitin-protein ligase XIAP (Homo sapiens) (UniProt P98170); test: small molecules binding XIAP protein – biophysical, small-molecule microarray, fluorescence 635 nm, primary screen (AID 1181); details: higher = more signal;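 further: score merges 667 nm emission and signal to noise over triplicate slides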
E3 ubiquitin-protein ligase XIAP (Homo sapiens), sequence (P98170 whole entry, looked up): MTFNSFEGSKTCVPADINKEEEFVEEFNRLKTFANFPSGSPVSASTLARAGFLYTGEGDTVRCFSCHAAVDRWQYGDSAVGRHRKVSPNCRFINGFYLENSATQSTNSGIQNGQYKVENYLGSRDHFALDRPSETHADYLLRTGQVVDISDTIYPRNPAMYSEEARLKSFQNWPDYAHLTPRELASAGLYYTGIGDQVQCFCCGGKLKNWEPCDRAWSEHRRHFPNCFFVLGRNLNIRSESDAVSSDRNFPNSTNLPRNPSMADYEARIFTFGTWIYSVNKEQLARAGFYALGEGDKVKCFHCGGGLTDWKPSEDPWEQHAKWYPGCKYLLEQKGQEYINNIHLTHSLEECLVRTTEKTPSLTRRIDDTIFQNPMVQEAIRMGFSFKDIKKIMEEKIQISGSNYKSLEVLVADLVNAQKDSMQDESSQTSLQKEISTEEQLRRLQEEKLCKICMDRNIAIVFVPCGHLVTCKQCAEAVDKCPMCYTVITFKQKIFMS

SMILES	z-score [1]	z-score [2]	z-score [3]	composite z-score [4]	z-score [5]	z-score [6]	z-score [7]	z-score [8]	z-score [9]	composite z-score [10]
Cc1ccc(S[C@]2(C(=O)NC(C)C)CC(=O)N(Cc3ccccc3)[C@@H]2c2ccc(CO)cc2)cc1	0.15	-0.0962 (inactive)	-0.792 (inactive)	-1.33 (inactive)	0.637 (inactive)	-0.949 (inactive)	1.19 (inactive)	1.62 (inactive)	1	-0.177
O=C1O[C@H](c2ccccc2)[C@H](c2ccccc2)N2[C@H]1[C@@H](C(=O)N1CCCCCCC1)[C@]1(C(=O)Nc3ccc(C#CCCO)cc31)[C@H]2c1ccc(O)cc1	0.546	0.206 (inactive)	1.33 (inactive)	-0.328 (inactive)	0.93 (inactive)	0.66 (inactive)	0.783 (inactive)	0.721 (inactive)	0.838	2.21
C=C(C(=O)CC[C@@H](OC(=O)c1ccccc1-c1ccccc1C(=O)O)c1cccc(OCCO)c1)C(C)C	0.821	-1.96 (inactive)	1 (inactive)	-1.26 (inactive)	0.661 (inactive)	-0.364 (inactive)	0.546 (inactive)	0.332 (inactive)	1.82	0.112
[N-]=[N+]=Nc1ccccc1C[C@@]1(C(=O)NCc2ccccc2)N=C(c2ccc(OCCCO)cc2)O[C@@H]1c1ccccc1	0.508	-0.0233 (inactive)	-1.71 (inactive)	0.889 (inactive)	2.51 (inactive)	1.17 (inactive)	0.712 (inactive)	-0.489 (inactive)	-0.564	0.204
CCCCN1CC=CC23O[C@@H]4/C=C\CCC(C)OC(=O)C4[C@H]2C(=O)N(CCO)[C@@H]3C1=O (stereo not given in full)	1	0.256 (inactive)	0.498 (inactive)	-0.252 (inactive)	0.0279 (inactive)	-0.348 (inactive)	0.32 (inactive)	-0.178 (inactive)	0.82	0.0026
C=CCOC(=O)[C@@H]1[C@H]2C(=O)O[C@H](c3ccccc3)[C@H](c3ccccc3)N2[C@H](c2ccc(OCCOC(=O)[C@H]3C[C@H]4C(=O)N[C@@H](CCCCN(C)C)C(=O)N4[C@H]3c3cccc(OCCO)c3)cc2)[C@@]12C(=O)Nc1ccccc12	0.594	0.756 (inactive)	0.75 (inactive)	0.0193 (inactive)	-0.475 (inactive)	0.237 (inactive)	0.292 (inactive)	0.352 (inactive)	0.835	-0.0102
COCCOC(=O)N1C(=O)[C@@]2(c3cc(C#CCNC(N)=O)ccc31)[C@H](C(=O)Nc1nc3ccccc3s1)[C@H]1C(=O)O[C@H](c3ccccc3)[C@H](c3ccccc3)N1[C@@H]2c1ccc(O)cc1	0.0612	1.1 (inactive)	-0.355 (inactive)	0.582 (inactive)	0.558 (inactive)	1.37 (inactive)	0.0967 (inactive)	-0.211 (inactive)	-1.37	0.273
C=C(/C=C\CNS(=O)(=O)c1ccc(C)cc1)[C@H](O)[C@H]1CCCN1S(=O)(=O)c1ccccc1[N+](=O)[O-]	-0.527	0.487 (inactive)	-0.943 (inactive)	1.57 (inactive)	1.21 (inactive)	2.53 (inactive)	1.12 (inactive)	-0.23 (inactive)	-0.851	-0.0448
CCOC(=O)C[C@H]1[C@H](OC(=O)c2cc3ccccc3oc2=O)[C@@H](NC(=O)Cc2ccc(OC)cc2)c2cc(OCCCO)ccc2N1C(=O)Cc1ccc(OC)cc1	1.04	-3.03 (inactive)	1.26 (inactive)	-0.317 (inactive)	-0.234 (inactive)	-1.01 (inactive)	1.76 (inactive)	0.248 (inactive)	0.918	0.177
CCCC1(C(=O)OC)C=C2C(=C(C(C)C)C(=O)C2C)CN1 (stereo not given)	-0.964	1.67 (inactive)	-1.13 (inactive)	-1.05 (inactive)	0.495 (inactive)	0.391 (inactive)	-0.314 (inactive)	0.0752 (inactive)	-1.44	0.227
COCCCNC(=O)[C@@]1(CCC(=O)OC(C)(C)C)N=C(c2ccc(OCCCO)cc2)O[C@H]1c1ccccc1	-0.464	1.12 (inactive)	0.34 (inactive)	-1.1 (inactive)	-0.568 (inactive)	0.795 (inactive)	0.267 (inactive)	1.22 (inactive)	0.137	-0.171
COCCOC(=O)N1C(=O)[C@@]2(c3cc(C#CCNC(N)=O)ccc31)[C@H](c1ccc(O)cc1)N1[C@H](c3ccccc3)[C@H](c3ccccc3)OC(=O)[C@H]1[C@@H]2C(=O)N1CCc2cc(OC)c(OC)cc2C1	-0.328	1.66 (inactive)	-0.202 (inactive)	1.38 (inactive)	0.902 (inactive)	2.24 (inactive)	-0.0681 (inactive)	-0.119 (inactive)	-0.242	0.171
COCCOC(=O)N1C(=O)[C@@]2(c3cc(C#CC4=CCCCC4)ccc31)[C@H](C(=O)N1CCCCCCC1)[C@H]1C(=O)O[C@H](c3ccccc3)[C@H](c3ccccc3)N1[C@@H]2c1ccccc1OCCO	1.84	0.615 (inactive)	0.209 (inactive)	-0.434 (inactive)	0.526 (inactive)	0.511 (inactive)	-0.294 (inactive)	-1.14 (inactive)	0.185	-0.0244
O=C(N1CCOCC1)[C@]1(CCS(=O)(=O)c2ccccc2)N=C(c2ccc(OCCCO)cc2)O[C@@H]1c1ccccc1	0.945	1.14 (inactive)	0.564 (inactive)	2.06 (inactive)	-0.981 (inactive)	2.17 (inactive)	2.71 (inactive)	0.546 (inactive)	0.413	0.0379
COC(=O)[C@H]1N=C(c2ccc(OCCCO)cc2)O[C@H]1c1ccccc1N=[N+]=[N-]	0.249	-3.93 (inactive)	-0.971 (inactive)	0.556 (inactive)	1.43 (inactive)	0.682 (inactive)	0.584 (inactive)	-0.711 (inactive)	0.464	-0.141
OCCCc1cc[n+](Cc2cc3c(cc2Br)OCO3)cc1	-0.0125	-0.486 (inactive)	0.463 (inactive)	-0.22 (inactive)	-0.653 (inactive)	-0.126 (inactive)	0.311 (inactive)	-0.0111 (inactive)	0.275	-0.0931
COC(=O)C1=CC(c2ccc(CO)cc2)=CC(C2CC2)N(Cc2cc3c(cc2Br)OCO3)C=C1C(=O)OC (stereo not given)	-0.0995	-3.02 (inactive)	-1.42 (inactive)	-4.43 (inactive)	0.158 (inactive)	-0.069 (inactive)	0.164 (inactive)	-0.0391 (inactive)	-1.25	0.172
COC(=O)[C@@]1(Cc2ccccc2)[C@H]2c3cc(C(=O)N(C)C)n(Cc4nc5ccccc5[nH]4)c3C[C@H]2CN1C(=O)c1ccccc1	1.17	-0.541 (inactive)	-0.204 (inactive)	-0.862 (inactive)	0.92 (inactive)	-0.706 (inactive)	1.04 (inactive)	0.0023 (inactive)	-0.139	0.0747
CC[C@H]1C2=C3C(CC[C@H]4C(OCc5ccc(F)cc5C(F)(F)F)OC[C@](C)([C@@H]34)N(C(=O)OC(C)(C)C)C2)C(COC(C)=O)C1COC(C)=O (stereo not given in full)	-0.409	0.249 (inactive)	-1.04 (inactive)	-0.804 (inactive)	0.523 (inactive)	0.348 (inactive)	-1.26 (inactive)	-0.539 (inactive)	-0.866	0.48
CCOC(=O)C[C@H]1[C@H](OC(=O)c2cc3ccccc3oc2=O)[C@@H](NC(=O)c2ccc(-c3ccccc3)cc2)c2cc(OCCCO)ccc2N1C(=O)Cc1ccc(OC)cc1	0.288	0.0392 (inactive)	-0.346 (inactive)	-0.487 (inactive)	0.285 (inactive)	-0.0775 (inactive)	-0.225 (inactive)	-0.618 (inactive)	-0.0232	-0.338
COC(=O)[C@@]1(Cc2ccc(OC)cc2)[C@H]2c3cc(C(=O)N(C)C)n(Cc4c(CO)[nH]cc(C)c4=O)c3C[C@H]2CN1C(=O)c1ccccc1	-0.548	-0.0117 (inactive)	-1.06 (inactive)	-0.501 (inactive)	0.371 (inactive)	-0.463 (inactive)	-0.897 (inactive)	-0.542 (inactive)	-0.717	-0.127
COC(=O)C(CC#Cc1ccc2c(c1)[C@]1(C(=O)N2)[C@H](C(=O)N2CCN(c3ncccn3)CC2)[C@H]2C(=O)O[C@H](c3ccccc3)[C@H](c3ccccc3)N2[C@@H]1c1ccc(O)cc1)C(=O)OC	-0.146	0.586 (inactive)	0.235 (inactive)	-15.3 (active)	1.67 (inactive)	1.25 (inactive)	0.167 (inactive)	0.26 (inactive)	-1.47	0.309
CN1C(=O)C2C(C1=O)C1C=C(CCCO)C2C(C2CC2)N1C (stereo not given)	-1.15	0.275 (inactive)	-0.228 (inactive)	-2.87 (inactive)	-0.214 (inactive)	-0.593 (inactive)	0.796 (inactive)	1.44 (inactive)	-0.965	0.333
COc1ccc([Si](C)(C)[C@@H]2[C@@H](CC(=O)N(CCO)Cc3ccccc3)O[C@]3(C(=O)N(Cc4cccc(I)c4)c4ccccc43)[C@H]2C)cc1	-2.2	-0.142 (inactive)	-3.25 (inactive)	0.704 (inactive)	1.51 (inactive)	2.64 (inactive)	-0.335 (inactive)	-0.795 (inactive)	-2.96	0.236
Cc1ccc(S[C@]2(C(=O)NCC(C)C)CC(=O)N(C(C)C)[C@@H]2c2ccc(CO)cc2I)cc1	-0.16	-2.09 (inactive)	-1.52 (inactive)	-0.332 (inactive)	-0.288 (inactive)	-0.91 (inactive)	0.485 (inactive)	-0.117 (inactive)	-1.8	-0.128
